Data as given in PubChem BioAssay.
Active and inactive are the calls of the source. Unless noted, how the calls were made is not given here.

Columns and labels:
[1] = test system: XIP peptide (Xip251-270) binding; experiment: XIP fragment 251-270 binding compounds – biochemical, small-molecule microarray, fluorescence 635/667 nm, 0.1 µg/mL protein, primary screen (AID 1182); conditions: fluorescent protein binding, 635 nm, higher = more signal, called active from +8 up or from −8 down
XIP peptide (Xip251-270) = experiment: compounds binding XIP fragment 251-270 – biochemical, small-molecule microarray, fluorescence 635/667 nm, 0.5 µg/mL protein, primary screen (AID 1183); conditions: fluorescence 635 nm, higher = more signal
[2] = blood-stage malaria parasite viability loss – strain 3D7, DAPI fluorescence, 100 nL, primary screen (AID 1184);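 further: parasites grown inside human red blood cells in medium with human serum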; conditions: P. falciparum 3D7 growth, 3 d, higher = more signal
[3] = target: Homeobox protein Hox-A13 (Mus musculus) (UniProt Q62424); experiment: disruptors of Hoxa13 oligonucleotide interaction – biochemical, fluorescence polarization, labeled oligonucleotide, primary screen (AID 1185); conditions: Hoxa13:DNA binding, 15 min, higher = more signal, called active from +8 up or from −8 down
Chain of Homeobox protein Hox-A13 (Mus musculus) (Q62424 whole entry, looked up): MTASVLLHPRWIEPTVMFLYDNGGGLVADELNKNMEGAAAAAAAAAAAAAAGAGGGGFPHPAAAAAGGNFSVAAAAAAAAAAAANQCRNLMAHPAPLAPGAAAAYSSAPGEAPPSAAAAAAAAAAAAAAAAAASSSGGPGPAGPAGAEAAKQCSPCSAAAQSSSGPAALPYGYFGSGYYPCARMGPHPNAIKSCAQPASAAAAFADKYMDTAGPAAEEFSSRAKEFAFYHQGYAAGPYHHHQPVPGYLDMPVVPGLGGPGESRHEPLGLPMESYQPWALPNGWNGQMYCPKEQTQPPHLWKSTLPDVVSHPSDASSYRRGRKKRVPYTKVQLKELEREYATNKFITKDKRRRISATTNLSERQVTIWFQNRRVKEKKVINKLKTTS

[4] = blockers of DNA damage checkpoint Chk1 activation – imaging, HeLa, hydroxyurea, phospho-Chk1 antibody, percent positive cells, primary screen (AID 1186); conditions: hydroxyurea-induced phospho-Chk1 immunofluorescence imaging, higher = more signal
[5] = blockers of DNA damage checkpoint Chk1 activation – imaging, HeLa, hydroxyurea, phospho-Chk1 nuclear intensity, primary screen (AID 1187); conditions: hydroxyurea-induced phospho-Chk1 immunofluorescence imaging, higher = more signal

| Structure (SMILES) | composite z-score [1] | composite z-score (XIP peptide (Xip251-270)) | z-score [2] | z-score [3] | z-score [4] | z-score [5] |
| --- | --- | --- | --- | --- | --- | --- |
| O=C1c2ccccc2[C@](Cc2ccccc2I)(C(=O)NCC(F)(F)F)[C@H](c2ccc(CO)cc2)N1C1CCCCC1 | 0.759 (inactive) | 0.841 | -1.14 | -3.97 (inactive) | -0.68 (inactive) | -0.11 (inactive) |
| COc1ccc([Si](C)(C)[C@H]2[C@H](CCn3cc([C@H](O)c4ccccc4)nn3)O[C@@]3(C(=O)N(Cc4ccc(N5C(=O)c6cccc7cccc5c67)cc4)c4ccccc43)[C@@H]2C)cc1 | 0.784 (inactive) | 0.199 | -1.59 | -0.717 (inactive) | -0.283 (inactive) | -0.162 (inactive) |
| Cn1cccc1C(O)C1C=CC2C(=O)NC(=O)C2N1Nc1ccc(Cl)cc1Cl (stereo not given) | 0.789 (inactive) | 0.768 | -0.152 | -3.92 (inactive) | 0.702 (inactive) | 0.532 (inactive) |
| C=CC[C@]1(C(=O)O)COC(c2ccc(OCCCO)cc2)=N1 | 0.324 (inactive) | 0.614 | -0.12 | -0.685 (inactive) | -0.173 (inactive) | -0.315 (inactive) |
| Cc1ccc(S[C@]2(C(=O)NCC(F)(F)F)CC(=O)N(Cc3ccccc3)[C@@H]2c2ccc(CO)cc2I)cc1 | -0.0862 (inactive) | 0.442 | 0.15 | -3.68 (inactive) | 0.475 (inactive) | 0.554 (inactive) |
| C=C(COC)/C(=C/C[C@H](OC(=O)c1ccncc1)c1ccccc1OCCO)c1cnc2ccccc2c1 | 0.683 (inactive) | 0.612 | -2.99 | -5.29 (inactive) | -0.446 (inactive) | -0.166 (inactive) |
| C=CCOC(=O)[C@H]1[C@@H]2C(=O)O[C@@H](c3ccccc3)[C@@H](c3ccccc3)N2[C@@H](c2ccc(OCCOC(=O)[C@@H]3C[C@@H]4C(=O)N[C@@H](CCCCNC(C)=O)C(=O)N4[C@@H]3c3ccc(O)cc3)cc2)[C@]12C(=O)Nc1ccc(I)cc12 | 0.875 (inactive) | 0.811 | -1.96 | -0.356 (inactive) | -0.235 (inactive) | 0.0348 (inactive) |
| CC(C)[Si](C#CCCCC#N)(O[C@H](c1ccccc1)c1cn([C@H](CO)Cc2ccccc2)nn1)C(C)C | 0.0339 (inactive) | 0.283 | 0.0921 | -0.999 (inactive) | -0.43 (inactive) | -1.05 (inactive) |
| COC(=O)C(CC#Cc1ccc2c(c1)[C@]1(C(=O)N2)[C@H](C(=O)N2CCN(c3ncccn3)CC2)[C@H]2C(=O)O[C@H](c3ccccc3)[C@H](c3ccccc3)N2[C@@H]1c1ccc(OCCO)cc1)C(=O)OC | 1.22 (inactive) | 0.809 | -1.97 | 1.63 (inactive) | -0.162 (inactive) | -0.285 (inactive) |
| CC1CC/C=C\[C@H]2OC34C=CCN(C(C)C)C(=O)[C@H]3N(CCCCCCO)C(=O)[C@@H]4C2C(=O)O1 (stereo not given in full) | 0.565 (inactive) | 0.27 | -0.565 | -3.74 (inactive) | -0.108 (inactive) | 0.631 (inactive) |
| [N-]=[N+]=NCc1ccccc1C[C@@]1(C(=O)N2CCOCC2)N=C(c2ccc(OCCCO)cc2)O[C@@H]1c1ccccc1 | 0.761 (inactive) | 0.74 | -2.73 | -4.1 (inactive) | 0.123 (inactive) | 0.608 (inactive) |
| O=C1C2C=CC(C(O)c3ccc(Br)cc3)N(Nc3ccccc3F)C2C(=O)N1c1ccccc1 (stereo not given) | 0.197 (inactive) | 0.704 | -0.133 | -2.41 (inactive) | -0.863 (inactive) | -0.909 (inactive) |
| O=C1C[C@@](C(=O)NCCN2CCOCC2)(c2ccc([N+](=O)[O-])cc2)[C@@H](c2ccc(CO)cc2I)N1C1CCCCC1 | -0.026 (inactive) | 0.588 | -1.37 | -5.37 (inactive) | 0.0213 (inactive) | 0.245 (inactive) |
| CN1C(=O)C2C=CC(C(O)c3cccc4ccccc34)N(N3CCCCC3)C2C1=O (stereo not given) | 0.356 (inactive) | 0.749 | 0.83 | -4.64 (inactive) | 0.906 (inactive) | 0.271 (inactive) |
| O=C1OCCC=C[C@H]2OC34C=CCN(Cn5nnc6ccccc65)C(=O)[C@H]3N(CCCCCCO)C(=O)[C@@H]4C12 (stereo not given in full) | 1.62 (inactive) | -0.948 | 0.006 | -3.78 (inactive) | -0.667 (inactive) | -0.21 (inactive) |
| C=CCC(OC(C)=O)[C@@H]1[C@@H](N(Cc2ccc(-c3ccccc3)cc2)C(=O)Cc2ccc(F)cc2)c2cc(OCCCO)ccc2N1C(=O)Cc1ccc(OC)cc1 (stereo not given in full) | 0.0187 (inactive) | -0.308 | -0.939 | -2.3 (inactive) | -0.245 (inactive) | -0.23 (inactive) |
| COC(=O)c1c(CC[C@@H](CO)NC(=O)N2CCC[C@H]2Cn2cc(Cc3ccccc3)nn2)oc(C(C)=O)c1C(=O)OC | 2.25 (inactive) | 0.889 | -0.547 | -3.88 (inactive) | -0.358 (inactive) | -0.522 (inactive) |
| COC(=O)[C@@]1(Cc2ccc(OC)cc2)[C@H]2c3cc(C(=O)N(C)C)n(Cc4ccc(Cl)c(C(F)(F)F)c4)c3C[C@H]2CN1C(=O)c1ccccc1 | -0.0177 (inactive) | 0.267 | -1.48 | -3.47 (inactive) | 0.472 (inactive) | 0.127 (inactive) |
| COCCOC(=O)N1C(=O)[C@@]2(c3cc(C#Cc4ccc(OC)cc4)ccc31)[C@H](c1ccccc1OCCO)N1[C@H](c3ccccc3)[C@H](c3ccccc3)OC(=O)[C@H]1[C@@H]2C(=O)N1CCCCCCC1 | 1.93 (inactive) | 0.319 | -2.02 | 4.73 (inactive) | -0.434 (inactive) | -0.648 (inactive) |
| COc1cc2c(cc1OC)CN(C(=O)[C@@H]1[C@H]3C(=O)O[C@H](c4ccccc4)[C@H](c4ccccc4)N3[C@H](c3ccc(OCCO)cc3)[C@@]13C(=O)Nc1ccccc13)CC2 | 0.675 (inactive) | 0.742 | -1.77 | -8.07 (active) | -0.118 (inactive) | -0.256 (inactive) |
| COc1ccc(NC(=O)O[C@H]2[C@H](OC(=O)Nc3ccccc3)[C@@H](OC(=O)Nc3ccccc3)[C@@H](OC)O[C@@H]2CO)cc1 | 0.551 (inactive) | 0.925 | -2.47 | -6.22 (inactive) | -0.454 (inactive) | -0.429 (inactive) |
| Cc1ccc(S[C@]2(C(=O)O)CC(=O)N(Cc3ccccc3Cl)[C@@H]2c2ccc(CO)cc2I)cc1 | -0.62 (inactive) | 0.261 | 0.204 | -2.54 (inactive) | 0.0343 (inactive) | 0.0261 (inactive) |
| CCOC(=O)C[C@H]1[C@H](OC(=O)Cc2ccc3c(c2)OCO3)[C@@H](NC(=O)Cc2ccc(OC)cc2)c2cc(OCCCO)ccc2N1C(=O)c1ccc2ccccc2n1 | -0.16 (inactive) | 0.0481 | -0.919 | -3.37 (inactive) | -0.996 (inactive) | -0.347 (inactive) |
| COC(=O)[C@@]1(Cc2ccc(OC)cc2)[C@H]2c3cc(C(=O)N(C)C)n(CCO)c3C[C@H]2CN1C(=O)c1ccccc1 | -0.509 (inactive) | -0.947 | 0.302 | -4.38 (inactive) | 0.931 (inactive) | 0.524 (inactive) |
| CCOC(=O)C[C@H]1[C@H](OC(=O)c2ccc(C(=O)c3ccccc3)cc2)[C@@H](NC(=O)Cc2ccc(OC)cc2)c2cc(OCCCO)ccc2N1C(=O)c1ccccc1 | 0.922 (inactive) | -0.281 | -0.133 | -1.88 (inactive) | 0.72 (inactive) | 0.343 (inactive) |
| O=C1O[C@@H](c2ccccc2)[C@@H](c2ccccc2)N2[C@@H](c3ccc(O)cc3)[C@]3(C(=O)Nc4ccc(C#CC5=CCCCC5)cc43)[C@@H](C(=O)NC[C@H](O)c3ccccc3)[C@H]12 | 0.662 (inactive) | 0.772 | -0.369 | 0.986 (inactive) | -0.384 (inactive) | -0.016 (inactive) |
| Cc1cc(C)c(C(O)C2C=CC3C(=O)NC(=O)C3N2Nc2ccc(Cl)cc2Cl)c(C)c1 (stereo not given) | 0.696 (inactive) | 0.179 | 0.17 | -3.47 (inactive) | 0.73 (inactive) | 0.314 (inactive) |
| CCCCC=C[C@@H](NC(=O)c1ccc(-c2ccccc2)cc1)c1ccccc1 | -0.464 (inactive) | -0.102 | 0.067 | -3.89 (inactive) | -0.85 (inactive) | -1.37 (inactive) |
| COC(=O)[C@@]1(Cc2ccccc2)[C@H]2c3cc(C(=O)N(C)C)n(Cc4c(CO)[nH]cc(C)c4=O)c3C[C@H]2CN1C(=O)c1ccccc1 | 0.278 (inactive) | 0.3 | -1.16 | -5.3 (inactive) | -0.0454 (inactive) | 0.0707 (inactive) |
| CCCCC(O)C1C=CC2C(=O)N(c3ccccc3)C(=O)C2N1Nc1ccc(C(C)C)cc1 (stereo not given) | -0.0775 (inactive) | 0.706 | -0.243 | -2.48 (inactive) | -0.638 (inactive) | -1.2 (inactive) |
